This is a sample that favours compounds with a hit; in the whole collection about 0.93% have one here.
RPL19A TOR yeast = modulators of TOR pathway RPL19A-GFP in S. cerevisiae; S. cerevisiae RPL19A-GFP strain, flow cytometry, 3 h; active compounds read low; percent response vs DMSO, % at 10 µM; actives 0.3% (n = 330,000); AID 2025;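 active means percent response vs DMSO below 50%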;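 further: median channel GFP fluorescence of the barcoded RPL19A-GFP strain; ratio of sample median GFP to plate DMSO average so 100% = DMSO; lower means less RPL19A-GFP as with rapamycin TOR inhibition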
CIT2 TOR yeast = yeast TOR pathway CIT2-GFP modulation. S. cerevisiae CIT2-GFP strain, flow cytometry, 3 h; 100 means same as DMSO wells. actives 0.065% (n = 320,000). GFP response vs DMSO, % at 10 µM. AID 2029;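 active means GFP response relative to DMSO above a set limit, near the screen mean plus 3 SD, cut at about 150% in these data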;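 further: ratio of well median GFP fluorescence to mean of DMSO wells on the plate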
LAP4 TOR yeast = yeast TOR pathway LAP4-GFP modulation. S. cerevisiae LAP4-GFP multiplex, flow cytometry GFP, 3 h; median GFP as percent of DMSO wells. GFP response vs DMSO, % at 10 µM. actives 0.34% (n = 320,000);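 active means GFP response vs DMSO above a set limit, about the screen mean plus 3 SD, cut at about 150% in these data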
MEP2-GFP yeast = alters MEP2-GFP fluorescence in TOR pathway yeast screen. S. cerevisiae MEP2-GFP strain, flow cytometry GFP, 3 h; 100% = DMSO control level. GFP response vs DMSO, % at 10 µM. actives 0.51% (n = 330,000). AID 2016;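 active means GFP response versus DMSO above a set limit, roughly screen mean plus 3 SD, cut at about 180% in these data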;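 further: median GFP fluorescence of the barcode-gated MEP2-GFP cells per well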
AGP1-GFP MLPCN = alters AGP1-GFP fluorescence in TOR pathway yeast screen. actives 0.02% (n = 320,000). GFP response vs DMSO, % at 10 µM. S. cerevisiae AGP1-GFP multiplex flow cytometry, 3 h; GFP as percent of DMSO wells;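 active means GFP response relative to DMSO above a set limit, near screen average plus 3 SD, cut at about 150% in these data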;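 further: median GFP channel fluorescence of the gated AGP1 strain per well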
LAP4 cherry2 = reconfirmed LAP4-GFP TOR pathway modulator in yeast; actives 20% (n = 590); AID 2621; shares compounds with LAP4 TOR yeast; S. cerevisiae LAP4-GFP strain, flow cytometry GFP, 3 h; GFP response vs DMSO, % at 10 µM;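 active means GFP signal as percent of the solvent control above about 150%, meaning raised reporter expression, limit read from the data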;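 further: ratio of well median GFP fluorescence to plate DMSO mean so 100% = DMSO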
MEP2-GFP pick2 = second confirmation of modulators of TOR reporter MEP2-GFP in yeast. shares compounds with LAP4 TOR yeast. S. cerevisiae MEP2-GFP strain, flow cytometry GFP, 3 h. GFP response vs DMSO, % at 10 µM. actives 10% (n = 590);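 active means GFP signal above 150% of the solvent control wells, that is a rise of more than half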;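 further: median channel GFP fluorescence of all gated yeast cells per well; ratio of median GFP to plate DMSO average so 100% = DMSO level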
RPL19A GFP CP2 = reconfirmed modulator of RPL19A-GFP TOR reporter in yeast | shares compounds with LAP4 TOR yeast | S. cerevisiae RPL19A-GFP strain, flow cytometry GFP, 3 h; active compounds read low; 100% means same as DMSO wells | GFP response vs DMSO, % at 10 µM | actives 3% (n = 590);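 active means under 65% GFP response relative to DMSO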;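 further: median GFP channel fluorescence per well over the all cells gate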
CIT2-GFP pick2 = second confirmation of modulators of TOR reporter CIT2-GFP in yeast; shares compounds with LAP4 TOR yeast; GFP response vs DMSO, % at 10 µM; actives 8% (n = 590); S. cerevisiae CIT2-GFP strain, flow cytometry GFP, 3 h; DMSO control wells read 100%;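 active means GFP response vs DMSO above about 150%, limit read from the data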;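 further: median green fluorescence per well over all gated yeast cells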
AGP1-GFP pick2 = yeast AGP1-GFP TOR reporter modulation, second cherry pick; S. cerevisiae AGP1-GFP strain, flow cytometry GFP, 3 h; shares compounds with LAP4 TOR yeast; percent response vs DMSO, % at 10 µM; AID 2643; 590 tested, under 10 active;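 active means over 150 percent of DMSO response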;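 further: median GFP channel fluorescence over all cells without mother daughter split; sample median GFP divided by mean DMSO control so 100% equals DMSO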
s288c autofluor = compound is autofluorescent in yeast s288c cells | S. cerevisiae s288c, 520 nm autofluorescence, flow cytometry, 3 h; active compounds read high; zero means same as solvent-only cells | fluorescence change (kMESF span) at 33 µM | shares compounds with LAP4 TOR yeast | 610 tested, under 10 active;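 active means fluorescence span over the dose series, or activity score, above about 33, limit read from the data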
s288c autofl DR = TOR screen hit shows autofluorescence in yeast s288c | S. cerevisiae s288c parental, compound autofluorescence, flow cytometry, 3 h | fluorescence change (span) at 33 µM | 110 tested, under 10 active | shares compounds with LAP4 TOR yeast;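 active means fluorescence change span, or the activity score built from it, above 25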
TORC1 bypass = stops wildtype yeast growth while TORC1 bypass cells still grow; growth rating (0-3) at 30 µM; 120 tested, under 10 active; AID 504456; shares compounds with LAP4 TOR yeast; S. cerevisiae BY4741 spot growth rating, 48-72 h; active compounds read low;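 active means growth rating at most 1 for wild type yeast while the TORC1 bypass strain still grows fully, rated 3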
Active calls of the source: *; · = not tested or not shown.

SMILES	RPL19A TOR yeast	CIT2 TOR yeast	LAP4 TOR yeast	MEP2-GFP yeast	AGP1-GFP MLPCN	LAP4 cherry2	MEP2-GFP pick2	RPL19A GFP CP2	CIT2-GFP pick2	AGP1-GFP pick2	s288c autofluor	others
COc1ccccc1NC(=O)NC1(C(=O)N2CCC(C)CC2)CCCCC1	103	102	97	102	99	·	·	·	·	·	·
O=C(COC(=O)Cc1ccccc1)NCc1ccc2c(c1)OCO2	97	93	100	101	96	·	·	·	·	·	·
CCN(CC)S(=O)(=O)c1ccc(C(=O)OCC(=O)NC2CCCC2)cc1	100	101	97	105	92	·	·	·	·	·	·
CCOC(=O)c1sc(Nc2ccccc2Cl)nc1C	52	82	109	168	73	99	98	100	94	95	·
O=C1OCCC1Sc1nnc(-c2ccc(Br)cc2)o1 (stereo not drawn)	65	105	98	174	26	99	100	100	110	97	·
COc1cccc(NC(=S)/C(=C(\[O-])c2cc(C)n(-c3ccccc3F)c2C)[n+]2ccc(N(C)C)cc2)c1	100	94	96	95	95	·	·	·	·	·	·
CN(Cc1ccccc1)C(=O)CCC1CCN(C(=O)c2ccccc2C(F)(F)F)CC1	97	157*	99	114	106	99	102	101	110	104	·
O=C(NNC(=O)c1sccc1-n1cccc1)c1cccc(Cl)c1	82	88	203*	89	100	94	96	101	107	95	·
CCOC(=O)Cn1nc(-c2ccc(Cl)cc2)ccc1=O	96	94	98	99	·	·	·	·	·	·	·
CC1=C(C)/C(=N\OS(=O)(=O)c2ccc(C)cc2)C=CC1=O	79	86	244*	86	80	160*	145	106	153*	87	0
Cc1noc(C)c1C(=O)Nc1ccc(N(C)C)cc1	94	162*	85	99	102	100	100	100	102	103	·
Cc1ccc(NC(=O)CNCc2cccs2)cc1Br	102	98	110	99	108	·	·	·	·	·	·
O=[N+]([O-])c1cc(O)c2ncccc2c1	101	124	169*	104	98	·	·	·	·	·	0.71	s288c autofl DR=1.9;TORC1 bypass=3
CSc1nnc(-c2cc3c(s2)-c2ccccc2CC3)o1	96	91	151*	100	69	101	100	102	95	91	·
O=C(NNC(=O)c1sccc1-n1cccc1)c1ccccc1	98	111	96	98	97	·	·	·	·	·	·
O=C1c2cccc3c([N+](=O)[O-])ccc(c23)C(=O)N1O	148	274*	228*	350*	116	·	·	·	·	·	20
COC1=CC(=O)C[C@@H](C)[C@]12Oc1c(Cl)c(OC)cc(OC)c1C2=O	100	78	99	95	81	·	·	·	·	·	·
Cc1ccc(Nc2ccc(C(=O)O)cc2N)cc1	100	101	103	107	100	·	·	·	·	·	·
COc1ccc2nccc(/C=C/c3ccnc4ccc(OC)cc34)c2c1	62	68	137	91	65	111	111	94	93	92	·
CC1CCC(NC(=O)c2cc(S(=O)(=O)N(C)C)ccc2N2CCCC2)CC1 (stereo not drawn)	97	108	107	103	111	·	·	·	·	·	·
CC1CC(C)CN(S(=O)(=O)N2CCCC(C(=O)NC3CCCCC3C)C2)C1 (stereo not drawn)	59	100	95	138	15	104	112	98	110	102	·
CN1C(=O)[C@@H]2C[C@@]3([C@@]45C[C@H]6C(=O)N(C)[C@@H](Cc7ccccc7)C(=O)N6[C@@H]4Nc4ccccc45)c4ccccc4N[C@H]3N2C(=O)[C@@H]1Cc1ccccc1	99	129	155*	94	94	97	96	103	108	100	·
COc1ccc(CNC(=O)C2CCCN2S(=O)(=O)c2ccc(F)cc2)cc1 (stereo not drawn)	97	106	108	107	104	·	·	·	·	·	·
Cc1ccc(C2=N/C(=C/N3CCOCC3)C(=O)O2)cc1	101	99	118	101	·	·	·	·	·	·	·
COc1ccc(/C=C2/C(=O)ON=C2c2ccccc2)cc1OC	89	83	171*	87	80	·	·	·	·	·	0.5
SMILES	RPL19A TOR yeast	CIT2 TOR yeast	LAP4 TOR yeast	MEP2-GFP yeast	AGP1-GFP MLPCN	LAP4 cherry2	MEP2-GFP pick2	RPL19A GFP CP2	CIT2-GFP pick2	AGP1-GFP pick2	s288c autofluor	others
COC(=O)c1ccc(CSc2nc3c(c(=O)n2-c2ccc(C)cc2)SCC3)o1	80	96	172*	101	103	91	89	99	99	96	·
O=C(CCc1ccccc1)NNC(=S)NC(=O)c1ccccc1	108	97	243*	121	95	·	·	·	·	·	0.81	s288c autofl DR=0.78;TORC1 bypass=3
O=C(OCC(=O)N1CCN(C(=O)c2ccco2)CC1)c1cc(-c2cccc(Br)c2)nc2ccccc12	66	121	162*	125	126	·	·	·	·	·	0.1	s288c autofl DR=0.08;TORC1 bypass=3
CCN(CC)c1ccc(C(NC(C)=O)NC(C)=O)cc1	·	93	91	96	96	·	·	·	·	·	·
CC(OC(=O)CNC(=O)c1sc2ccccc2c1Cl)c1ccccc1 (stereo not drawn)	98	87	97	95	95	·	·	·	·	·	·
CCc1cccc(C)c1Nc1nc2ccccc2n2cnnc12	103	99	112	104	101	·	·	·	·	·	·

Screens: PubChem BioAssay, NMMLSC
